Experimental data taken from the supplement of paper PMC6555819.

system: PPARg:RXRa 90nM:30nM, anti-RXR (NR concentration 90 nM, RXRa partner concentration 30 nM); experiment: PBM binding z-score (relative to random genomic background probes); higher = stronger binding; sequences stand for … in GC…GCGATTGACAGCGTAGAATGAAGG
Method in brief: (§1)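 For binding z-scores, the reference was random background probes on custom Agilent 4×180K protein-binding microarrays. These arrays were incubated 1 h with ligand-free nuclear receptor dimers in PBS pH 7.4, 2% milk, 0.02% Triton X-100, 1 mM DTT, 0.2 mg/mL BSA and 0.4 mg/ml salmon testes DNA. Fluorescence was scanned after antibody detection of each partner (one per run) and regression-normalized.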

Sequence	PBM binding z-score
TCTTGTAGGTCAGCAGGTTAAGAAAGCTGGCCAA	5.71
TAGCCTAGGTCATTCAGGGCCCAGTATAGAAAGC	1.56
AATATAGGGTCACTAGGCCAGAGTAGGTACGAAT	5.68
CCTCCGAGGACAACAGGAGGTCAGAGCTGCCAGA	-0.107
CCTAGCTGGTCAAGGTCACACACGCTATAGGTAC	1.94
ATCGAAAGGTCGTCAGGTGAGTATACAGAAAGGC	2.93
ATCGAAAGGTCGTGAGGTGAATATACAGAAAGGC	3.71
TGAATGAGGTTATAAGAGCAGGGAACGTTGCAAA	1.52
CCTAGTTGGCCAGGAGGTCACACACCGGATATGA	2.2
AGTCAAAGTTCACTAGGTAACGTCAGATTCAGCT	5.98
AGAACGAGGGCACGCTGAGTAGATAGCAGAGTAG	1.18
TCAGACAGGTGATGGTAACTCAGGTACGCAGTCG	2.55
CCTCGGAGGACAAGAGGAGGTCAGAGCTGCCAGA	-0.28
ATATGTAGGTTATCGGGTAATTCAGTTTGCGCAT	4.5
GCTATTAGTTGAAAGCGCAACCGAATGATTCTCG	-0.22
CGGCAAAGTTCAAGGTAACGTAACAGAAAGCAGC	3.43
ATACCAAGGTGATCGTGAGGTTGTTGATACTAAC	0.112
ACAGACAGGTGAGTGAAGGTACCTCAGCTGGACG	-0.682
GGAACGACGGCATTCGAGTTGATAGCATGGCGAT	-0.917
TCGCGTAGGTTACCAATGGGGCATTCAGCTTTCT	0.958

Sequence	PBM binding z-score
TTACCAAGGTAAGCTGAGGTCGTTGATCCAACTC	-0.31
CCTACTGGGCCACGAAAGGTCAGTGATTCAGTGA	2.79
GCTTCTAGATCAAGGTTAAGAAAGACTAAGCTAA	1.13
ACGATTAGTTGAGACGAGGGCAACCGATAGGTTG	-0.534
ATATGTAGGTGAGCTGGGGTCATTCAGACTAGGC	5.74
CCTAGTTGGTCAGGAGGTCTCACACCGGATATGA	0.338
CTCGAAAGGTCGTGCTCAGGTGAGGATACCAAAC	2.43
CCGGCTGGGGCAAGGTTACCATAACGCACAGCCA	0.627
CCGACTGGGGCATAAGGTTACCATAAGCCAGCCC	2.5
GCGACTGGGGCACAGCAGGTTACCATAAGGTTGG	0.859
AGTCAAAGTTAAGGACGAGGTAACGTAAAGCACG	0.179
CGTCCAAGGTCAACGTCAGTGAAAGAGACTCGAA	4.17
ACAGACAGGTGAGTGAATGTAACTCAGCTGGACG	-0.145
GCTGCTAGGTCAACTGATGGTCAGATAAAGCTCG	2.4
TGAATGAGGTTATAGGATCAGGGAACGTTGCAAA	2.08
TAGTCTAGGTCATTGGGCCAGTATAGTACGCATC	4.56
CCAACTGGGCCAAAGGTCATTGATTCCAATGCTC	11.4
AGCCAAAGTTCATCTAGGTAACGTAAGATATGCT	4.72
TCATATAGGTCATACAGGTGAAAGTCGGCATCTA	6.25

system: PPARg:RXRa DBDmut IVT, anti-RXR (DBD mutation: RXRa K156A/R161A, NR concentration 270 nM, RXRa partner concentration 90 nM); experiment: as above
Method in brief: as §1

Sequence	PBM binding z-score
TCTTGTAGGTCAGCAGGTTAAGAAAGCTGGCCAA	6.85
TAGCCTAGGTCATTCAGGGCCCAGTATAGAAAGC	1.83
AATATAGGGTCACTAGGCCAGAGTAGGTACGAAT	5.21
CCTCCGAGGACAACAGGAGGTCAGAGCTGCCAGA	-0.0648
CCTAGCTGGTCAAGGTCACACACGCTATAGGTAC	1.88
ATCGAAAGGTCGTCAGGTGAGTATACAGAAAGGC	0.0444
ATCGAAAGGTCGTGAGGTGAATATACAGAAAGGC	0.388
TGAATGAGGTTATAAGAGCAGGGAACGTTGCAAA	1.21
CCTAGTTGGCCAGGAGGTCACACACCGGATATGA	0.473
AGTCAAAGTTCACTAGGTAACGTCAGATTCAGCT	2.77
AGAACGAGGGCACGCTGAGTAGATAGCAGAGTAG	4.04
TCAGACAGGTGATGGTAACTCAGGTACGCAGTCG	2.18
CCTCGGAGGACAAGAGGAGGTCAGAGCTGCCAGA	-0.0535
ATATGTAGGTTATCGGGTAATTCAGTTTGCGCAT	7.14
GCTATTAGTTGAAAGCGCAACCGAATGATTCTCG	0.316
CGGCAAAGTTCAAGGTAACGTAACAGAAAGCAGC	0.813
ATACCAAGGTGATCGTGAGGTTGTTGATACTAAC	0.768
ACAGACAGGTGAGTGAAGGTACCTCAGCTGGACG	0.368
GGAACGACGGCATTCGAGTTGATAGCATGGCGAT	-0.236
TCGCGTAGGTTACCAATGGGGCATTCAGCTTTCT	1.28

Sequence	PBM binding z-score
TTACCAAGGTAAGCTGAGGTCGTTGATCCAACTC	-0.0286
CCTACTGGGCCACGAAAGGTCAGTGATTCAGTGA	4.86
GCTTCTAGATCAAGGTTAAGAAAGACTAAGCTAA	0.942
ACGATTAGTTGAGACGAGGGCAACCGATAGGTTG	-0.118
ATATGTAGGTGAGCTGGGGTCATTCAGACTAGGC	7.57
CCTAGTTGGTCAGGAGGTCTCACACCGGATATGA	0.196
CTCGAAAGGTCGTGCTCAGGTGAGGATACCAAAC	0.783
CCGGCTGGGGCAAGGTTACCATAACGCACAGCCA	-0.429
CCGACTGGGGCATAAGGTTACCATAAGCCAGCCC	2.93
GCGACTGGGGCACAGCAGGTTACCATAAGGTTGG	5.07
AGTCAAAGTTAAGGACGAGGTAACGTAAAGCACG	-0.606
CGTCCAAGGTCAACGTCAGTGAAAGAGACTCGAA	3.75
ACAGACAGGTGAGTGAATGTAACTCAGCTGGACG	0.386
GCTGCTAGGTCAACTGATGGTCAGATAAAGCTCG	4.95
TGAATGAGGTTATAGGATCAGGGAACGTTGCAAA	1.16
TAGTCTAGGTCATTGGGCCAGTATAGTACGCATC	5.99
CCAACTGGGCCAAAGGTCATTGATTCCAATGCTC	5.49
AGCCAAAGTTCATCTAGGTAACGTAAGATATGCT	0.587
TCATATAGGTCATACAGGTGAAAGTCGGCATCTA	6.93
